Molecules are shown by their SMILES. The source made the active and inactive calls. Rule for the calls: active = hit-call score of the fitted dose curve at least 0.9, where 1 is the maximum; inactive = score below 0.9.

The source of these data is PubChem BioAssay (EPA / NIEHS).

This assay in a line: BSK_BT_Bcell_Proliferation: Viability Assessment in the BioMAP Diversity Plus: BT Assay for B cell Proliferation (AID 2284227). The settings on record: primary human B cells with PBMC. How it is done:
BSK_BT is a cell-based, multiplexed-readout assay that uses B cell and peripheral blood mononuclear cells, a human vascular primary cell co-culture, with measurements taken at 24 hours after chemical dosing in a microplate: 96-well plate.BSK_BT_Bcell_Proliferation is an assay component measured in the BSK_BT assay. It measures protein content, a form of viability reporter, as detected with absorbance signals by Sulforhodamine staining technology.Data from the assay component BSK_BT_Bcell_Proliferation was analyzed at the endpoint, BSK_BT_Bcell_Proliferation, in the positive analysis fitting direction relative to DMSO as the negative control and baseline of activity. Using a type of viability reporter, gain or loss-of-signal activity can be used to understand cellular changes in viability. To generalize the intended target to other relatable targets, this assay endpoint is annotated to the 'cell cycle' intended target family, where the subfamily is 'proliferation'.
The levels of cell surface (or secreted, indicated by the prefix "s") biomarker endpoints were measured by ELISA. Overt cytotoxicity to cells in confluent adherent cultures (all systems other than the BT system) was assessed by measuring total protein levels using sulforhodamine B (SRB) staining in parallel cultures at the time of biomarker measurements, indicated as SRB endpoints. For proliferation assays for adherent cell types, individual cell types are cultured at sub-confluence and relative cell numbers quantified by SRB staining at time points optimized for each system (48 h: 3C and CASM3C systems; 72 h: BT and HDF3CGF systems; 96 h: SAg system). SRB was performed by staining cells with 0.1% SRB after fixation with 10% TCA and reading wells at 560 nm.Viability and proliferation of PBMC (T cells) was quantified by Alamar Blue reduction for the SAg and BT systems. For PBMC viability (referred to as PBMC Cytotoxicity within the assay endpoint names), cells were plated (75,000/well in a 96-well plate) and then chemical samples added for 1 h before addition of activators, SEB and TSST-1 (20 ng/mL final concentration each). Cells were incubated for 90 h. Then, Alamar Blue (20 uL/well) (Invitrogen, Cat DAL1100) was added for 6 h, and the plates were read with a fluorescence microplate reader at 546/580 nm (excitation/emission). For PBMC proliferation, cells were plated and activated as above but incubated for only 16 h prior to addition of Alamar Blue. Plates were read after 6 h.
`C=C(C)C(=O)OCCOCCOCCOCCOC(=O)C(=C)C`: the result was inactive.

As for `C=C(C)C(=O)OCCOCCOCCOC(=O)C(=C)C`, the result was inactive.

Turning to `c1ccc(Oc2ccccc2)cc1`, the result was inactive.

One may read the AC50 as the concentration at which the activity in the assay is half-maximal. Regarding `COc1ccc(CCN2CCC(Nc3nc4ccccc4n3Cc3ccc(F)cc3)CC2)cc1`, the AC50 was 5.84 µM (active).

For the compound `CC(=O)C1(C)CC2=C(CCCC2(C)C)CC1C` (stereo not drawn), the AC50 was 34.7 µM (active).

Consider `CCCCN(CCCC)C(=O)N(CCCC)CCCC`, for which the AC50 is 31.4 µM (active).

With `C=C(C)[C@H]1CC=C(C)C(=O)C1`, the outcome was inactive.

For the compound `CCCCCC(C=O)=Cc1ccccc1`, the outcome was inactive.

For `CC(C=O)Cc1ccc(C(C)(C)C)cc1` (stereo not drawn), the result was inactive.

For the compound `CSCCC=O`, the outcome was inactive.

Consider `CC(=O)c1c(C)c([N+](=O)[O-])c(C(C)(C)C)c([N+](=O)[O-])c1C`, for which the result was inactive.

`CC=Cc1ccc(OCC)c(O)c1`: the result was inactive.

Consider `CCCCCCCCCCCCCCCC(=O)OC/C=C(C)/C=C/C=C(C)/C=C/C1=C(C)CCCC1(C)C`, for which the outcome was inactive.

Consider `CN(c1nccc(=O)[nH]1)C1CCN(c2nc3ccccc3n2Cc2ccc(F)cc2)CC1`, for which the result was inactive.

As to `O=C1OC[C@H](Cc2cccc(O)c2)[C@H]1Cc1cccc(O)c1`, the result was inactive.

Consider `c1ccc2cc(Nc3ccc(Nc4ccc5ccccc5c4)cc3)ccc2c1`, for which the outcome was inactive.

`COc1ccc(OC)c(N=Nc2c(O)ccc3ccccc23)c1`: the outcome was inactive.

Consider `c1ccc(CCc2ccccc2)cc1`, for which the outcome was inactive.

In the case of `Cc1cc(CCC(=O)OCCOCCOCCOC(=O)CCc2cc(C)c(O)c(C(C)(C)C)c2)cc(C(C)(C)C)c1O`, the outcome was inactive.

With `Oc1c(Cl)cc(Cl)c(Cl)c1Cc1c(O)c(Cl)cc(Cl)c1Cl`, the AC50 was 12.6 µM (active).

In the case of `CN(C)C(=O)Nc1ccc(Oc2ccc(Cl)cc2)cc1`, the result was inactive.

With `O=C1c2ccccc2C(=O)c2c(O)ccc(O)c21`, the AC50 is 11.8 µM (active).

As to `CN(C)C(=S)SC(=S)N(C)C`, the AC50 is 0.436 µM (active).

Consider `C[C@@H]1CCN(C(=O)[C@H](CCCN=C(N)N)NS(=O)(=O)c2cccc3c2NC[C@H](C)C3)[C@@H](C(=O)O)C1`, for which the outcome was inactive.

Turning to `CC(C)(C)CC(C)(C)c1ccc(OCCOCC[N+](C)(C)Cc2ccccc2)cc1`, the AC50 was 5 µM (active).

For `CC(C)(N=C=O)c1cccc(C(C)(C)N=C=O)c1`, the result was inactive.

With `IC(I)I`, the outcome was inactive.

Turning to `CC1(C)C2=CCCC(C)(C)[C@]23CC[C@H]1C3`, the result was inactive.

Consider `O=C1OC2(c3ccccc31)c1ccc(O)c(Br)c1Oc1c2ccc(O)c1Br`, for which the result was inactive.

As to `COc1cc(Cl)c(OC)cc1N`, the outcome was inactive.

As to `CC(=O)Nc1ccc(C(=O)CCl)cc1`, the AC50 is 5.39 µM (active).

In the case of `CCN(CC)C(=O)N(CC)CC`, the outcome was inactive.

On to `C=C(C)C(=O)OCC(CC)(COC(=O)C(=C)C)COC(=O)C(=C)C`, for which the AC50 was 25.5 µM (active).

With `C1=CC2C3C=CC(C3)C2C1` (stereo not drawn), the result was inactive.

Regarding `CS(=O)(=O)c1ccc(C2=C(c3ccccc3)C(=O)OC2)cc1`, the result was inactive.

In the case of `CCCCOC(=O)CCCCCCCC(=O)OCCCC`, the result was inactive.

For the compound `Clc1cc(Cl)c(-c2c(Cl)c(Cl)cc(Cl)c2Cl)cc1Cl`, the result was inactive.

For `CCC(C)c1cc([N+](=O)[O-])cc([N+](=O)[O-])c1OC(=O)OC(C)C` (stereo not drawn), the AC50 is 26.7 µM (active).
